A selection: hits, their analogues and other compounds. The true share with any hit is near 12%.
G9a inh: qHTS Assay for Inhibitors of Histone Lysine Methyltransferase G9a. AID 504332, 2011. Potency, µM (highest dose often 102 µM), for the others: at the top dose activity, negative = inhibition, actives largely listed as inhibitors. G9a H3K9 monomethylation, AlphaScreen, 2 h. hit rate 8.8% among 350,000; also: % is scaled to controls: 0 for no effect and ±100 for the full control effect; nearly all actives have a fitted effect of over 75% in size
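Methyltransferase reactions run at room temperature for 2 h (20 nM enzyme, 500 nM biotin-H3K9 peptide, 20 uM SAM) after a 15 min compound preincubation; product detected by AlphaScreen beads and anti-H3K9me1 antibody.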
BAZ2B block: qHTS Assay for Inhibitors of BAZ2B; Bromodomain adjacent to zinc finger domain protein 2B (Homo sapiens), Q9UIF8; AlphaScreen BAZ2B-H3K14Ac peptide displacement; Potency, µM (doses to about 114 µM), without a hit: at the top dose activity change, negative = inhibition, most hits filed as inhibitors; hit rate 4.4% among 360,000; also: % is scaled to controls: 0 for no effect and ±100 for the full control effect; nearly all actives have a fitted effect of over 60% in size
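BAZ2B (50 nM) with biotin-H3(5-23)K14Ac peptide (50 nM) in PBS pH 7.4, 0.01% Tween-20, preformed 30 min, then compound 30 min at room temperature; top concentration 110uM. AlphaScreen streptavidin donor/nickel chelate acceptor beads (10 ug/mL final), 20 min dark, signal read.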
Sfp PPTase inh: qHTS Assay for Inhibitors of Bacillus subtilis Sfp phosphopantetheinyl transferase (PPTase) | 4'-phosphopantetheinyl transferase ffp (Bacillus subtilis), Q9F4F7 | Potency, µM, without a hit: largest response in the series, negative = inhibition, actives largely listed as inhibitors | hit rate 3.5% among 310,000 | Biochemical Sfp PPTase activity, qHTS;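 also: the enzyme is Sfp with the accession as filed and its product quenches rhodamine fluorescence; 0% = enzyme reaction without inhibitor and -100% = no enzyme wells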
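Compounds were incubated with enzyme (final 15 nM) for 15 min at room temperature before substrate addition started the reaction. Fluorescence at 525 nm excitation, 598 nm emission was recorded immediately and after 30 minutes.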
L3MBTL1 block: qHTS Assay for the Inhibitors of L3MBTL1; hit rate 0.66% among 230,000; Lethal(3)malignant brain tumor-like protein 1 (Homo sapiens), Q9Y468; Potency, µM (highest dose often 57.1 µM), for the others: top-dose activity, negative = inhibition, hits mostly inhibitors; AlphaScreen L3MBTL1–H3K9me1 peptide binding; AID 485360, 2010; also: % is scaled to controls: 0 for no effect and ±100 for the full control effect; nearly all actives have a fitted effect of over 60% in size
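AlphaScreen proximity signal between nickel-chelate acceptor and streptavidin donor beads (final 10 ug/mL) reports binding of 50 nM L3MBTL1 to 75 nM biotin-H3 K9me1 peptide; complex incubated with compounds 30 min at room temperature; cefsulodin titration as control.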
JMJD2A Tudor: qHTS Assay for Inhibitors of JMJD2A-Tudor Domain | Lysine-specific demethylase 4A (Homo sapiens), O75164 | hit rate 4.4% among 390,000 | Potency, µM (series often up to 114 µM), without a hit: at the top dose activity change, negative = inhibition, actives largely listed as inhibitors | AID 504339, 2011 | AlphaScreen JMJD2A-Tudor / H3K4me3 peptide binding; also: % is scaled to controls: 0 for no effect and ±100 for the full control effect; nearly all actives have a fitted effect of over 50% in size
HP1b binding inh: HTS for Inhibitors of HP1-beta Chromodomain Interactions with Methylated Histone Tails; AlphaScreen HP1-beta / biotin-H3K9me3 peptide binding; Potency, µM (highest dose often 114 µM), for the others: at the top dose activity change, negative = inhibition, hits mostly inhibitors; hit rate 0.56% among 390,000; AID 540317, 2011; also: nearly all actives have a fitted effect of over 70% in size
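AlphaScreen: HP1-beta (50 nM) preformed 30 min with biotin-H3(1-18)K9me3 peptide (50 nM) in PBS pH 7.4, 0.01% Tween-20. Compound added for 30 min at RT, then streptavidin donor/nickel chelate acceptor beads (10 ug/mL) for 30 min.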
Starred values were filed as active, the others as inactive; ? = inconclusive; . = no result shown; ! = not confirmed by another sample; [ ] = remark or other dose. Calls follow the shape of the dose curve; as a rule, active = well fitted curve in the direction sought with a large enough effect; inconclusive = small, poorly fitted or top-dose-only effect, or another doubt; inactive = no such curve, though single readings can be large; an effect the other way counts as inactive or inconclusive. Potency is read from the fitted curve at half-maximal effect.

SMILES | G9a inh | BAZ2B block | Sfp PPTase inh | L3MBTL1 block | JMJD2A Tudor | HP1b binding inh
COc1ccc(N2CCN(CCCNC(=O)Nc3ccccc3Cl)CC2)cc1 | ? | 35µM* | . | . | ? | ?
N#C/C(=C/c1ccc(OCc2ccc(C(=O)O)cc2)c(Br)c1)c1cccc(F)c1 | -51% | ? | -10% | . | 56µM* | 5%
S=c1[nH]nc(COc2cccc(Cl)c2)n1Cc1ccccc1 | -32%[12.7 µM] | -19% | 13% | -9% | -34% | 15%
CCC(C(=O)Nc1nccs1)(C(F)(F)F)C(F)(F)F | ? | 56µM* | 6% | . | -10% | 24%
C/C(=N\Nc1ccc(Cl)c(C(=O)O)c1)c1ccc(N2CCOCC2)cc1 | 40µM* | -11% | -3% | . | -28% | -13%
CCC(CC)C(=O)Nc1nnc(-c2cccs2)s1 | 16µM* | 5% | -5% | 5% | -12% | -13%
CCOc1ccc(C(c2c(O)cc(C)n(Cc3ccco3)c2=O)N2CCCCC2)cc1 (stereo unspecified) | ? | -9% | . | . | -27% | 9%[57 µM]
C=CCNc1nc(C(=O)OCC(=O)c2ccccc2)cs1 | . | ? | 8% | . | -12% | 10%
COC(=O)C1=C(C)N(Cc2ccccc2)C(=NCCc2c[nH]c3ccccc23)N[C@H]1c1ccccc1 | -28%[12.7 µM] | 56µM* | ? | -6% | ? | -13%
CN(C)CCCN(C(=O)COc1ccc(Cl)cc1)c1nc2cc3c(cc2s1)OCO3 | 71µM* | ? | -10% | . | ? | -9%
COc1ccccc1NC(=O)CSc1nc2ccccc2c(=O)n1CCC(=O)NC1CCCCC1 | -10%[59 µM] | -9% | . | . | -19% | 25%
CCN(C(=O)c1nn(-c2ccc(OC)c(Cl)c2)c(=O)c2c1c1ccccc1n2C)c1cccc(C(F)(F)F)c1 | -8%[59 µM] | . | . | . | -24% | -1%
CCOC(=O)Nc1ccc2c(c1)OCO2 | -2%[12.7 µM] | -26% | 14% | -4% | -11%[57.1 µM] | 35%
Cc1ccc(CN2CCN(/N=C/c3ccc(N(C)C)cc3)CC2)cc1 | . | ? | 2% | -28% | ? | ?
N=C(N)SCc1ccccn1 | ? | 35µM* | 5% | -7% | 22µM* | -4%
Cc1ccc(NC(=O)Cn2nc(Cc3ccncc3)c3ccccc3c2=O)c(Cl)c1 | -39%[59 µM] | 71µM* | . | . | ? | 62%
CC1C(=O)Nc2ccc(S(=O)(=O)N3CCCCC3)cc2NC1=O (stereo unspecified) | -5%[59 µM] | 5% | . | . | -15% | 12%
CCc1cc(C(c2ccc(OC)c(OC)c2)N2CCOCC2)c(NC(=O)c2ccccc2)s1 (stereo unspecified) | 32µM* | 35µM* | 5% | -4% | 50µM* | ?
C=CCC(O)(C#Cc1ccccc1)c1ccccc1 (stereo unspecified) | . | . | -24% | . | . | .
CCn1c(CCCCc2n[nH]c(=S)n2CC)n[nH]c1=S | 20µM* | -29% | -28% | 0% | 4.5µM* | ?
CCCCN(CC)CCNC(=O)CN1C(=O)COc2ccc(S(=O)(=O)N3CCOCC3)cc21 | 11%[59 µM] | -5% | . | . | -14% | 21%
COc1ccc(Cl)cc1NC(=O)CNCc1cccs1 | 1% | 71µM* | -10% | . | 4.5µM* | ?
CCOC(=O)C1CCN(C(=O)C2CCN(S(=O)(=O)c3c(C)noc3/C=C/c3ccc(C)cc3)CC2)CC1 | -4%[59 µM] | -13% | . | . | -27% | 19%[57 µM]
CC(C)c1ccc2oc(-c3cccc(NC(=O)c4ccc5c(c4)OCCO5)c3)nc2c1 | 2%[59 µM] | 6% | . | . | 2% | 23%
O=C(Nc1cc(C(F)(F)F)ccc1N1CCCC1)c1ccc2c(c1)OCO2 | 45µM* | -20% | 19% | -5% | -20% | 51%
SMILES | G9a inh | BAZ2B block | Sfp PPTase inh | L3MBTL1 block | JMJD2A Tudor | HP1b binding inh
CN1CCN(C(=S)Nc2cc([N+](=O)[O-])ccc2Cl)CC1 | 3.2µM* | -28% | -29% | -4% | ? | -4%
O=C(CSc1nnc(-c2cccnc2)n1-c1ccccc1)NCc1ccc2c(c1)OCO2 | ? | -7% | 8% | -2% | -22% | 56%
O=C(CSc1nnc(-c2ccc(Cl)cc2)o1)N1CCc2ccccc21 | 1%[59 µM] | -4% | . | . | -5% | 2%
CCc1ccc2[nH]c(O)c(N=NC3=NC(=O)CS3)c2c1 | ? | 40µM* | -1% | ? | -4%[11.4 µM] | -11%
CC(C)Cc1csc(=S)[nH]1 | . | . | . | . | 4µM* | 6%[57 µM]
COc1ccc(OCCOC(=O)CNC(=O)c2cccc(C)c2)cc1 | 50µM* | 13% | . | -18% | -2% | 13%
Cc1cccc(N2CCN(C(=O)CS(=O)(=O)c3cccc4nsnc34)CC2C)c1 (stereo unspecified) | 4%[59 µM] | -17% | . | . | -26% | 5%[57 µM]
CCc1ccc(-c2nc(SCC(=O)NCC3CCCO3)c(-c3ccc(F)cc3)[nH]2)cc1 (stereo unspecified) | -19%[59 µM] | -3% | . | . | -9% | 30%
CCOc1ccc(CCNC(=O)Cn2ncn3c(cc4sc(C)cc43)c2=O)cc1OCC | -2%[59 µM] | 0% | . | . | -6% | 16%
COc1ccc(-n2c(=O)c3c(c4cc(OC)ccc4n3C)n(CCC(C)C)c2=O)cc1 | 5%[59 µM] | 5% | . | . | -2% | 52%
COc1ccc(CCNC(=O)Cn2c(-c3ccc(F)cc3)cc(C(C)=O)c2C)cc1OC | 8%[59 µM] | -3% | . | . | -13% | 11%
CCN(CC)c1ccc(/C=N/NS(=O)(=O)c2ccc(C)c([N+](=O)[O-])c2)cc1 | 40µM* | ? | -5% | -10% | 35µM* | ?
O=C(c1cccc(Cl)c1Cl)N(Cc1ccco1)Cc1cccs1 | . | . | . | . | -14%[57.1 µM] | 23%[57 µM]
Cc1cccc(N2C(=O)C(O)=C(C(=O)c3cccs3)C2c2ccc(C(C)C)cc2)n1 (stereo unspecified) | ? | -32% | 4% | -20% | -25% | 5%
S=c1[nH]nc(-c2ccccn2)n1/N=C/c1ccc(Br)s1 | 1.3µM* | 13µM* | 12% | 28µM* | 7.9µM* | 14%

Screens: PubChem BioAssay, National Center for Advancing Translational Sciences (NCATS)
